Experimental findings from PubChem BioAssay (Tox21) are described below.

Results filed as inconclusive are left out. Where a call stands in place of a potency, no number is given. Calls of active or inactive are those of the source. Calls follow the shape of the dose curve; as a rule, active = well fitted cell-killing curve with a large enough effect in the repeat runs (not every such curve was filed as active); inconclusive = weak or mixed curves, or effect the other way; inactive = no such curve, though single readings can be large or run the other way.

The test can be described thus: qHTS assay to identify small molecule antagonists of the farnesoid-X-receptor (FXR) signaling pathway - cell viability counter screen (AID 743221). Also: nearly all actives have a fitted effect of over 50% in size. The following applies: FXR-bla HEK293T viability, CellTiter-Glo luminescence, 16 h; series mostly up to 62.6 µM. The source says: National Center for Advancing Translational Sciences [NCATS]
NIH Chemical Genomics Center [NCGC]
U.S. Environmental Protection Agency [EPA]
National Institutes of Environmental Health Sciences [NIEHS]
National Toxicology Program [NTP]
U.S. Food and Drug Administration [FDA]
The farnesoid-X-receptor (FXR), a nuclear hormone receptor, is highly expressed in liver, intestine, kidney and adrenal cortex. Natural ligands of FXR are the bile acids (Cholic acid, Chenodeoxy cholic acid etc). FXR is an important regulator of diverse metabolic pathways, including the bile acid homeostasis, lipid and glucose metabolisms. FXR regulates the expression of target genes by binding either as a monomer or as a heterodimer with the retinoid X receptor (RXR). Numerous studies have reported that FXR exerts protective function during cholestasis, diabetes, liver regeneration, and cancer. To identify compounds that inhibit FXR signaling, GeneBLAzer FXR-UAS-bla HEK 293T cell line (Invitrogen, Carlsbad, CA) containing a beta-lactamase reporter gene under the control of a UAS response element was used to screen the Tox21 10K compound library. The cytotoxicity of the Tox21 compound library against the FXR-bla cell line was tested in parallel by measuring the cell viability using CellTiter-Glo assay in the same wells.
Tox21 Assay Protocol Summary:
FXR-bla cells were dispensed at 5000 cells/5uL/well in 1536-well black wall/clear bottom plates using a Multidrop Combi (Thermo Fisher Scientific, Waltham, MA) dispenser. After the assay plates were incubated at 37 C and 5% CO2 for 5 h, 23 nL of compounds dissolved in DMSO, positive controls or DMSO only was transferred to the assay plate by a Pintool station (Kalypsys, San Diego, CA), followed by addition of 1 uL Chenodeoxycholic acid (50 uM, final concentration in the wells). The assay plates were incubated at 37C for 16 h. After 1 uL of LiveBLAzerTM B/G FRET substrate was added using a Bioraptr Flying Reagent Dispenser (FRD) workstation (Beckman Coulter, Indianapolis, IN), the plates were incubated at room temperature for 2 h, and fluorescence intensity was measured by an Envision plate reader (PerkinElmer, Shelton, CT). For cell viability readout that measures cytotoxicity, 4uL/well of CellTiter-Glo reagent was added into the assay plates using a Bioraptr FRD. After 30 min incubation at room temperature, the luminescence intensity in the plates was measured using a ViewLux plate reader (PerkinElmer).
With `Oc1ccc2c(c1)OCO2`, the Potency result was “inactive”. `CC(C)NCC(O)c1cc(O)cc(O)c1` (stereo not given): the Potency entry was “inactive”. On the same count and under the same terms, in the case of `CC[C@]12CCCN3CCc4c(n(c5ccccc45)C(=O)C1)[C@@H]32` it was “inactive”; in that of `CN(C(=O)CCCOc1ccc2[nH]c(=O)ccc2c1)C1CCCCC1`, “inactive”. Still for that read-out and setting: in the case of `Cc1ccc2c(ccc3ccccc32)c1` it was “inactive”; in that of `CC(C)(C)c1ccc(OCC2CO2)cc1` (stereo not given), “inactive”; in that of `Cc1ccccn1`, “inactive”. Same read-out and setting: in the case of `CCCCCCCCCO` it was “inactive”. As to `CC(C)c1ccc2c(C(C)C)cc(C(C)C)c(S(=O)(=O)O)c2c1`, the Potency result was “inactive”. On the same count and under the same terms, as for `CN1CCC(=C2c3ccccc3C=Cc3ccccc32)CC1`, the entry is “inactive”; as for `O=C(CC(=O)c1ccccc1)c1ccccc1`, “inactive”. On to `COCCO`, for which the Potency entry is “inactive”. `O=C(O)c1cn(C2CC2)c2cc(Cl)c(F)cc2c1=O`: the Potency result was “inactive”.

As to `CC(=O)OC/C=C/c1ccccc1`, the Potency result is “inactive”. As to `CC[C@H](C)[C@@H](C(=O)O)n1sc2ccccc2c1=O`, the Potency result is “inactive”. On the same count and under the same terms, as for `CNCC[C@@H](Oc1ccccc1C)c1ccccc1`, the entry is “inactive”. On to `O=C(O)[C@@H]1[C@H]2C[C@H]3c4[nH]c5ccccc5c4CCN3C[C@@H]2CC[C@@H]1O`, for which the Potency entry is “inactive”. As for `Cc1ccc(C(C)c2ccc(C)c(C)c2)cc1C`, the Potency result was “inactive”. The same measure, in the same setting: in the case of `COC(=O)C(C)=O` it was “inactive”. Regarding `Cc1cccc(C(C)(C)C)c1O`, the Potency result was “inactive”. As for `NC[C@H]1O[C@H](O[C@H]2[C@H](O)[C@@H](O[C@H]3O[C@H](CO)[C@@H](O)[C@H](N)[C@H]3O)[C@H](N)C[C@@H]2N)[C@H](O)[C@@H](O)[C@@H]1O`, the activity change, negative = cytotoxicity was -10.3% [at 5.95 µM] (inactive). `CC(C)=CCCC(C)CC=O` (stereo not given): the Potency entry was “inactive”.

On to `CCCCCCCCCC(=O)OCC`, for which the Potency result is “inactive”.

Take `CCCCCCCCCCCCCCC1CO1` (stereo not given): the Potency result is “inactive”.

As for `O=C(O)Cc1sc(-c2ccccc2)nc1-c1ccc(Cl)cc1`, the Potency result was “inactive”. The same measure, in the same setting: in the case of `CCN1CCC[C@H]1CNC(=O)c1c(OC)ccc(Br)c1OC` it was “inactive”.

Consider `CC(C)(C)C(=O)OCOP(=O)(COCCn1cnc2c(N)ncnc21)OCOC(=O)C(C)(C)C`, for which the Potency entry was “inactive”. The same measure, in the same setting: in the case of `C=C(C)C(=O)OCCOc1ccccc1` it was “inactive”; in that of `COc1ccccc1OC(=O)Oc1ccccc1OC`, “inactive”; in that of `CC(C)(Oc1ccc(Cl)cc1)C(=O)OCCCOC(=O)C(C)(C)Oc1ccc(Cl)cc1`, “inactive”. On the same count and under the same terms, as for `CCCc1ccccc1`, the entry is “inactive”. Same read-out and setting: as for `OC(CCN1CCCCC1)(c1ccccc1)C1CCCCC1` (stereo not given), the entry is “inactive”; as for `CCCCCCCCCCCCCCCBr`, “inactive”. With `CCCCCCCCCCCCCCCC(=O)OC/C=C(C)/C=C/C=C(C)/C=C/C1=C(C)CCCC1(C)C`, the Potency result was “inactive”. Same read-out and setting: in the case of `NCCCOCCOCCOCCCN` it was “inactive”. Still for that read-out and setting: as for `CN1CCC[C@@H]1c1cccnc1`, the entry is “inactive”. Take `O=C(NS(=O)(=O)/C=C/c1cccs1)c1ccc(F)cc1Br`: the Potency entry is “inactive”. On the same count and under the same terms, as for `CC[C@@H]1C[C@H](N(Cc2cc(C(F)(F)F)cc(C(F)(F)F)c2)C(C)=O)c2cc(C(F)(F)F)ccc2N1C(=O)OC(C)C`, the entry is “inactive”; as for `CCCCC(CC)(CO)CO`, “inactive”; as for `CCCCOC(=O)/C=C\C(=O)OCCCC`, “inactive”.
